Source: PubChem BioAssay
PLK1 PBD inh = qHTS for Inhibitors of PLK1-PDB (polo-like kinase 1 - polo-box domain): Primary Screen; Serine/threonine-protein kinase PLK1 (Homo sapiens), P53350; Plk1 PBD binding of FITC phosphopeptide, fluorescence polarization; Potency, µM, for the others: max response, negative = inhibition, most hits filed as inhibitors; 360,000 compounds, 2.8% hits; AID 720504, 2013; note: potency is the fitted concentration of half-maximal effect; series mostly up to about 57 µM; % is set by controls: 0 for no effect and ±100 for the full control effect; nearly all actives have a fitted effect of over 65% in size
PI5P4Ka inh = qHTS for Inhibitors of phosphatidylinositol 5-phosphate 4-kinase (PI5P4K) | Phosphatidylinositol 5-phosphate 4-kinase type-2 alpha (Homo sapiens), P48426 | max response, % | PI5P4Kalpha enzyme, ADP-Glo luminescence, 60 min; hits give low values | 330,000 compounds, 1.2% hits | AID 652105, 2013; active = max response of -50% or lower; inconclusive = between -30% and -50%; inactive = -30% or higher; note: value at the top dose of about 77 µM; % is set by controls: 0 for no effect and ±100 for the full control effect
Target sequence (P48426 whole entry, looked up): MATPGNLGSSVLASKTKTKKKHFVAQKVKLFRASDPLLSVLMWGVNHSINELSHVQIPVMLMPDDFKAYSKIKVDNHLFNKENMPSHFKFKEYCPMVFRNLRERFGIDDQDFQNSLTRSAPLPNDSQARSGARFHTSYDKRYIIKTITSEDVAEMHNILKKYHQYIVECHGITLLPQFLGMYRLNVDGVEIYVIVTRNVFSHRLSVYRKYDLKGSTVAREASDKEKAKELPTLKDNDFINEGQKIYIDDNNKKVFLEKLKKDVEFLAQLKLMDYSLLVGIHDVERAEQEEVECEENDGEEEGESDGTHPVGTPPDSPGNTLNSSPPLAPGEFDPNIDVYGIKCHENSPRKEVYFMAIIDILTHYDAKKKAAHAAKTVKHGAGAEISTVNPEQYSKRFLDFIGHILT
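Single end-point luminescence (ADP-Glo) quantified ADP from PI5P4Kalpha turnover; ATP 5 microM final, 1 h at RT, 0.1% CHAPS and 0.28 mM EGTA in HEPES pH 7.4.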
BAZ2B inh = qHTS Assay for Inhibitors of BAZ2B; AlphaScreen BAZ2B-H3K14Ac peptide displacement; Bromodomain adjacent to zinc finger domain protein 2B (Homo sapiens), Q9UIF8; Potency, µM (top dose mostly 114 µM), inactives show at the highest dose activity change, negative = inhibition, usual class: inhibitors; 360,000 compounds, 4.4% hits; note: potency is the fitted concentration of half-maximal effect; % is set by controls: 0 for no effect and ±100 for the full control effect; nearly all actives have a fitted effect of over 60% in size
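AlphaScreen displacement: compounds (up to 110uM) incubated 30 min at room temperature with a preformed 50 nM BAZ2B/50 nM biotinylated H3K14Ac peptide complex in PBS pH 7.4 with Tween-20. Donor and acceptor beads at 10 ug/mL final added, 20 min light-protected before reading.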
G9a inh = qHTS Assay for Inhibitors of Histone Lysine Methyltransferase G9a | Histone-lysine N-methyltransferase EHMT2 (Homo sapiens), Q96KQ7 | G9a H3K9 monomethylation, AlphaScreen, 2 h | Potency, µM (top dose mostly 102 µM), for inactives: at the top dose activity, negative = inhibition, usual class: inhibitors | 350,000 compounds, 8.8% hits; note: potency is the fitted concentration of half-maximal effect; % is set by controls: 0 for no effect and ±100 for the full control effect; nearly all actives have a fitted effect of over 75% in size
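Enzyme 20 nM + cpd, 15 min RT; add b-H3K9 pep 500 nM / SAM 20 uM; 2 h RT; anti-H3K9me1 Ab 0.5 ug/mL + SA donor / anti-rabbit acceptor beads 20 ug/mL each, 10 min; AlphaScreen read.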
HP1b binding inh = HTS for Inhibitors of HP1-beta Chromodomain Interactions with Methylated Histone Tails; Chromobox protein homolog 1 (Homo sapiens), P83916; AlphaScreen HP1-beta / biotin-H3K9me3 peptide binding; Potency, µM (top dose mostly 114 µM), for the others: top-dose activity change, negative = inhibition, most hits filed as inhibitors; 390,000 compounds, 0.56% hits; AID 540317, 2011; note: potency is the fitted concentration of half-maximal effect; nearly all actives have a fitted effect of over 70% in size
Target sequence (P83916 whole entry, looked up): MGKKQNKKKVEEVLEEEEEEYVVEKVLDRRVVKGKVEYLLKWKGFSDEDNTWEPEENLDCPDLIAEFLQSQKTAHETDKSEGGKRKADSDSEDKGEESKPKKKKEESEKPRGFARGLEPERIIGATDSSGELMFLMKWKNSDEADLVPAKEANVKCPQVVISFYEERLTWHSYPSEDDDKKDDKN
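HP1-beta protein (50 nM final) preincubated 30 min at room temperature with biotinylated H3(1-18)K9me3 peptide (50 nM) in PBS pH 7.4, 0.01% Tween-20, then compound added for 30 min. AlphaScreen streptavidin donor/nickel chelate acceptor beads (10 ug/mL final), 30 min dark, luminescence read.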
JMJD2A Tudor inh = qHTS Assay for Inhibitors of JMJD2A-Tudor Domain; Lysine-specific demethylase 4A (Homo sapiens), O75164; AlphaScreen JMJD2A-Tudor / H3K4me3 peptide binding; Potency, µM (series often up to 114 µM), for inactives: at the highest dose activity change, negative = inhibition, usual class: inhibitors; 390,000 compounds, 4.4% hits; AID 504339, 2011; note: potency is the fitted concentration of half-maximal effect; % is set by controls: 0 for no effect and ±100 for the full control effect; nearly all actives have a fitted effect of over 50% in size
* hit, by the source's call; u = inconclusive; x = no result shown; [ ] = dose if it differs, or a comment. This is a sample that favours compounds with a hit; in the whole collection about 12% have one here. Unless noted, calls come from the whole dose curve; as a rule, active = well fitted curve in the direction sought with a large enough effect; inconclusive = small, poorly fitted or top-dose-only effect, or another doubt; inactive = no such curve, though single readings can be large; an effect the other way counts as inactive or inconclusive.

SMILES	PLK1 PBD inh	PI5P4Ka inh	BAZ2B inh	G9a inh	HP1b binding inh	JMJD2A Tudor inh
O=C(COC(=O)/C=C/c1ccco1)NCc1ccco1	u	u	44.7µM*	31.6µM*	-10.3%	79.4µM*
O=C(O)c1ccc(/C=N/NC(=O)c2cc(-c3ccc4c5c(cccc35)CC4)n[nH]2)cc1	u	-72.7*	50.1µM*	u	-13.6%	u
CN(C)c1cccc2c1c(NC(=O)Nc1ccc(F)cc1F)nn2C	-16.8%	-9.3	-10.7%	u	17.0%	-25.2%
Cc1cc(C(=O)NNC(=O)COc2ccccc2Cl)n[nH]1	-6.7%	5.2	4.4%	79.4µM*	29.2%	11.9%
CNS(=O)(=O)c1ccc2c(c1)NC(=O)C1CCCN21 (stereo unspecified)	-21.7%	-15.6	-6.2%	u	26.9%	-20.9%
Cc1ccccc1OCC(=O)Nc1ccc(OCc2cc(=O)n3ccsc3n2)cc1	x	x	3.1%	3.0%[59 µM]	37.6%	0.7%
O=C(O)c1ccc(Cl)c(S(=O)(=O)N(Cc2ccccc2)c2ccc(Cl)cc2)c1	29.9µM*	-8.2	-22.7%	50.1µM*	17.2%	-17.4%
CCCCCC/C=N/Nc1nnc(Cc2ccc(OC)c(OC)c2)c(=O)[nH]1	-4.7%	7.0	7.08µM*	11.7%	23.2%	0.891µM*
O=C(CCn1c(=O)c2cccn2c2cccnc21)NCc1cccc(Br)c1	x	x	-12.5%	6.8%[59 µM]	34.1%	-7.0%
O=C(O)c1ccc(CSc2nc(-c3ccc(Cl)cc3)cc(C(F)(F)F)n2)cc1	21.2µM*	x	u	-28.6%	28.5%	u
Cc1nc2nc(-c3cccs3)cn2nc1C	29.9µM*	-14.1	10.3%	-12.3%[59 µM]	-5.2%	-7.6%[57.1 µM]
c1ccc2sc(SCSc3nc4ccccc4s3)nc2c1	-9.4%	7.2	107.7%	x	254.4%	161.3%
COc1ccc2[nH]cc(CCNc3nc(-c4cccc(C#N)c4)nc4ccccc34)c2c1	x	x	x	-8.1%[0.501 µM]	x	x
CSc1nc(O)c(C(c2cccc([N+](=O)[O-])c2)c2c(O)nc(SC)[nH]c2=O)c(=O)[nH]1	-2.7%	u	u	28.2µM*	37.1%	-14.5%
CC(=O)Nc1ccc(NC(=O)C2CCN(S(=O)(=O)c3ccc4c(c3)OCCO4)CC2)cc1	-3.3%	3.2	13.2%	17.8µM*	27.6%	-5.4%
O=C(O)CCCCCCNS(=O)(=O)c1ccccc1	0.7%	0.6	u	21.2%	25.1%	8.4%
CCCCn1c(=O)n(CC(=O)Nc2ccc(C)c(Cl)c2)c(=O)c2c1ncn2Cc1ccco1	-8.6%	-10.4	3.5%	25.1µM*	22.5%	-4.1%
C=CCn1c(SCc2nc3sc(C(=O)O)c(C)c3c(=O)[nH]2)nnc1-c1ccc(C(C)(C)C)cc1	-22.9%	-50.9*	50.1µM*	14.1µM*	-19.4%	28.2µM*
CC(=O)NC(CC(=O)OCC(=O)c1c(N)n(C)c(=O)n(C)c1=O)c1ccccc1 (stereo unspecified)	23.8µM*	-17.5	-17.6%	-11.5%	-11.8%	12.6µM*
COC(=O)COc1ccc(NC(=O)Cn2nc(-c3ccccc3)c3ccccc3c2=O)cc1	26.7µM*	2.5	0.7%	-32.3%	14.8%	u
Cc1ccc(-c2nc3cnccn3c2Nc2ccc3c(c2)OCO3)cc1	-3.2%	3.4	39.8µM*	39.8µM*	u	50.1µM*
Cc1ccc(S(=O)(=O)N[C@H](C(=O)NC2CCC(C)CC2)C(C)C)cc1 (stereo partly specified)	-17.2%	1.5	x	x	40.7%	-7.7%
CC(=O)c1c(COC(=O)c2ccco2)nc2ccccc2[n+]1[O-]	-0.6%	u	50.1µM*	-34.0%[12.7 µM]	6.2%	-12.5%
COc1ccc(C(=O)C(C)OC(=O)C2CC3CCCC(C2)C3=O)cc1 (stereo unspecified)	-17.1%	1.4	x	x	x	x
Cc1cc(C)c2c(N)c(C(=O)N3CCN(c4ncccn4)CC3)sc2n1	u	-12.1	-1.5%	u	45.6%	39.8µM*
SMILES	PLK1 PBD inh	PI5P4Ka inh	BAZ2B inh	G9a inh	HP1b binding inh	JMJD2A Tudor inh
Nc1ccccc1C#CC(=O)c1ccccc1	8.44µM*	4.0	11.2%	-14.4%	44.7%	-5.6%
CC1(C(=O)O)CCCN1C(=O)c1ccccc1OC(F)(F)F (stereo unspecified)	-7.2%	0.0	x	x	x	x
C=CCn1c(=O)c2ccccc2n2c(SCC(=O)N(C)C)nnc12	-6.1%	-1.4	-16.1%	-0.3%	37.5%	-3.0%
COc1ccc2[nH]c3c(=O)n(CCCCC(=O)NCCC(C)C)c(=S)[nH]c3c2c1	11.9µM*	-29.6	-5.6%	3.2%	27.8%	u
O=C(Cc1ccc(S(=O)(=O)N2CCOCC2)s1)Nc1ccccc1Br	-5.1%	u	70.8µM*	x	-6.3%	u
Cc1ccc(/C=N/NC(=O)c2cc3c(ccc4ccccc43)o2)o1	-3.1%	-21.7	-16.1%	-5.6%	40.3%	-11.4%
O=C1CCC[C@@H]2Cc3[nH]c4c(Cl)ccc(Cl)c4c3[C@@H]3CCN1[C@H]23	-11.9%	13.2	-11.0%	50.1µM*	-9.9%	-29.9%
CCc1nnc(NS(=O)(=O)c2ccc(N/C=C\C(=O)c3cccc(OC)c3)cc2)s1	-29.3%	4.6	-37.7%	50.1µM*	28.7%	-13.2%
O=C(CNC(=O)C1CC(=O)N(c2cccc3ccccc23)C1)Nc1ccccc1Br (stereo unspecified)	2.3%	1.6	5.1%	u	47.0%	0.0%
O=C(NNC(=O)c1cc(Br)c(Br)s1)c1csc(N2CCOCC2)n1	-5.9%	2.9	1.7%	12.5%[12.7 µM]	40.3%	-13.8%
CC(Sc1nc(-c2ccccc2)cc(C(F)(F)F)n1)C(=O)N1CCCC1 (stereo unspecified)	-3.3%	-6.3	11.7%	14.3%	57.2%	-5.5%
Cc1ccc2c(=O)c(C(=O)c3cccc(Cl)c3)cn(CC(=O)NCc3ccc(F)cc3)c2n1	x	x	1.4%	14.9%[59 µM]	19.2%	-4.8%
Cc1ccc(CNc2ccc(N3CCOCC3)c(Cl)c2)cc1	-6.6%	5.2	39.8µM*	x	u	u
COC(=O)c1ccc(NC(=O)Cc2ccccc2)cc1	-0.3%	1.3	12.8%	73.8%[59 µM]	60.6%	-6.5%
O=C1CC2CCCN2C=C1I (stereo unspecified)	-12.5%	-5.6	x	x	22.8%	17.8µM*
COc1ccccc1CN1CCNC(=O)C1CC(=O)N(C)Cc1nc(C)cs1 (stereo unspecified)	2.8%	-2.3	-5.5%	50.1µM*	44.4%	-8.2%
O=C(O)c1cccc(NC(=S)NC(=O)c2ccc3ccccc3c2)c1	-17.7%	-22.7	-27.6%	56.2µM*	15.3%	-29.7%
CC1=CC(=NOC(=O)c2cccc([N+](=O)[O-])c2)C=C(C)C1=O	6.7µM*	-15.8	u	u	24.1%	-27.0%
Cc1ccc(Cn2c(CCNC(=O)c3cccc(C)c3)nc3ccccc32)cc1	x	x	-3.0%	-25.9%[59 µM]	9.9%	-21.8%
CCOC(=O)Cn1c(=O)oc2cc(S(=O)(=O)NCc3ccc(F)cc3)ccc21	x	x	3.9%[57.1 µM]	5.9%[59 µM]	44.8%	2.7%
